From PubChem BioAssay AID540299 (ICCB-Longwood Screening Facility, Harvard Medical School, 2011)
Among all 100,000 compounds or so, about 440 (0.44%) were called active. Rule as the data show it: active = inhibition above about 21% (passing the limit was not always enough); inactive = the rest. Shown is part of a subset that was picked to be rich in actives.

What follows are compounds tested against 1,4-dihydroxy-2-naphthoyl-CoA synthase (Mycobacterium tuberculosis (strain ATCC 25618 / H37Rv)) (UniProt P9WNP5) (assay: M. tuberculosis MenB inhibitors, primary screen, biochemical, absorbance (AID 540299)). Settings: MenB enzyme assay, absorbance read-out; hits give high values; concentration not given here.
Sequence of 1,4-dihydroxy-2-naphthoyl-CoA synthase (Mycobacterium tuberculosis (strain ATCC 25618 / H37Rv)) (P9WNP5 whole entry, looked up): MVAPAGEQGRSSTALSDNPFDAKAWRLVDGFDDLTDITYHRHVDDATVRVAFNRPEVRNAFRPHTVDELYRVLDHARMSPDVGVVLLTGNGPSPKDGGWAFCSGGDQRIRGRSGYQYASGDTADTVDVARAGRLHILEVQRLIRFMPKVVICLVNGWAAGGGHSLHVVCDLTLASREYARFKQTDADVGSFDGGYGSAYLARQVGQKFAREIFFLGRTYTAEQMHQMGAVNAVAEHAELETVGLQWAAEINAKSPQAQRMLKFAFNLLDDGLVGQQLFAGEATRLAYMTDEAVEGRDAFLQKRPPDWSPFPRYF

Compound	inhibition
CN1C(=O)CS/C1=C\C(=O)c1cccs1	-16.1% (inactive)
Cc1c(/C=C(\C#N)C(=O)Nc2nccs2)cc(C#N)n1C	0.38% (inactive)
CC(C)(C)c1oc2cc(Br)c(O)cc2c1C(=O)O	-32.6% (inactive)
CCNS(=O)(=O)c1ccc(-c2cc(C)no2)s1	-3.52% (inactive)
O=S(=O)(NCCc1ccccc1)c1ccccc1	10.7% (inactive)
CN(CC(=O)Nc1ccccc1SCC#N)Cc1ccc(-c2ccc(Br)cc2)o1	30.3% (active)
CCCC(=O)N1CCN(c2ccc(NC(=O)c3cccc(C)c3OC)cc2Cl)CC1	-14.8% (inactive)
CCO/C(C)=N\Oc1nc2nonc2nc1O/N=C(/C)OCC	28.8% (active)
O=S1(=O)CCC(S(=O)(=O)NC2CCCC2)C1 (stereo not given)	-11% (inactive)
CCN(CC)c1ccc2cc(C(N)=O)/c(=N\NC(=O)c3ccccc3)oc2c1	-13.9% (inactive)
N#CCSc1ccccc1NC(=O)CN1CCc2sccc2C1c1cccs1 (stereo not given)	-20.8% (inactive)
COC(=O)c1ccccc1S(=O)(=O)N1CCC(C(=O)OCC(=O)Nc2ccccc2F)CC1	-9.07% (inactive)
CC(Sc1nnc(COc2ccccc2)n1-c1ccccc1)C(=O)O (stereo not given)	44.3% (active)
O=c1c(O)coc(CO)c1C(Nc1ccccn1)c1ccccc1O (stereo not given)	-8.94% (inactive)
COC(=O)c1ccc(NC(=O)C(C(C)C)N2C(=O)c3ccccc3C2=O)cc1 (stereo not given)	0.235% (inactive)
COC(=O)c1ccccc1NC(=O)C1CCN(S(=O)(=O)c2ccc(OC)c(OC)c2)CC1	-4.4% (inactive)
CCCc1ccc(OCCNC(C)=O)c(OC)c1	11.5% (inactive)
CC(NCCN1CCOCC1)C(=O)NC1CCCCC1 (stereo not given)	35.5% (active)
CCCC1(C(=O)OC)NC(c2ccco2)C2C(=O)N(C)C(=O)C21 (stereo not given)	29.6% (active)
Fc1ccc(C=Nc2ccc3c(c2)OCO3)cc1	10.6% (inactive)
CC1CCCC(NC(=O)COC(=O)c2cccc(S(=O)(=O)N(C)C)c2)C1C (stereo not given)	-17.8% (inactive)
O=C(O)/C(=C/C(=O)c1ccc(F)cc1)Nc1ccc2[nH]c(=O)[nH]c2c1	-9.19% (inactive)

Compound	inhibition
COC(=O)Cc1cnc(NC(=O)CSc2nc(C(C)C)cc(=O)[nH]2)s1	-54% (inactive)
CCNC(=S)N1CCn2cccc2C1c1cccs1 (stereo not given)	-29% (inactive)
CC(=O)NC1C(Oc2ccccc2)OC(CO)C(O)C1O (stereo not given)	-6.61% (inactive)
COc1ccc(-c2nn(C)c3ccccc23)cc1	4.51% (inactive)
COc1ccc(N(CCC#N)S(=O)(=O)c2ccc(Cl)cc2)cc1	34.8% (active)
Cc1ccc2oc(=O)c3cnn(CC(=O)n4c(C)cc5ccccc54)c3c2c1	-3.43% (inactive)
Cc1cc(C(=O)N2CCCC2)on1	-1.16% (inactive)
C=CCn1c(=NC(C)=O)sc2cc(F)ccc21	-10.2% (inactive)
CCN(c1ccccc1)S(=O)(=O)c1ccc(Sc2nnc(-c3cccs3)n2CC2CCCO2)nc1 (stereo not given)	-29.5% (inactive)
CCOC(=O)CCSc1ccccn1	-3.2% (inactive)
COc1ccc2nc(SC)[nH]c2c1	0.13% (inactive)
COc1cc(S(=O)(=O)N2CCCCC2)ccc1N=Cc1c(C)[nH]n(-c2ccccc2)c1=O	-6.35% (inactive)
Cc1ccc2c(c1)cc(CN(Cc1ccco1)C(=O)c1ccccc1)c1nnnn12	32.8% (active)
CC(=O)Oc1ccc(N(C(C)=O)S(=O)(=O)c2ccc(Cl)cc2)cc1	-5.01% (inactive)
O=C1Nc2ccccc2S/C1=C\C(=O)N1CCc2ccccc2C1	-6.55% (inactive)
CCn1c(SCc2cc(=O)n3ccsc3n2)nnc1-c1cccs1	9.46% (inactive)
CN(C)c1ccc(C=Nc2cc(Br)c3c(c2)OCCO3)cc1	7.11% (inactive)
COc1cc(OC)c(NC(=O)C2CCCN(S(=O)(=O)c3ccc4c(c3)oc(=O)n4C)C2)cc1Cl (stereo not given)	-18.8% (inactive)
O=C(CC(NCCc1ccc(Cl)cc1)C(=O)O)c1ccc(Br)cc1 (stereo not given)	-5.44% (inactive)
S=C(NC1CCCCC1)NN1CCOCC1	-1.62% (inactive)
NCCN1C(=O)S/C(=C/c2cccs2)C1=O	-14.2% (inactive)
O/N=C(/c1ccccc1)c1ccccn1	17.8% (inactive)

Compound	inhibition
CCSc1nnc(C2CCN(CC(=O)Nc3ccc(N4CCCCCC4)cc3)CC2)n1C	-53.3% (inactive)
O=C(Cn1c(=O)oc2ccccc21)N(Cc1ccco1)CC1CCCO1 (stereo not given)	2.87% (inactive)
COc1cc(C(=O)Nc2ccc3nc(N4CCN(c5ncccn5)CC4)cc(C)c3c2)cc(OC)c1OC	2.12% (inactive)
CCc1ccc(N/N=C(\C#N)C(=O)N2CCN(C)CC2)cc1	-139% (inactive)
CC1CCNC(c2cccn2C)CC1 (stereo not given)	-2.11% (inactive)
CCN1C(=O)C2(Sc3ccccc3C2=O)C(=O)N(CC)C1=S	-6.71% (inactive)
CCN(CC)CCn1c2ccccc2c2nc3cc(C(=O)O)ccc3nc21	-8.07% (inactive)
Cc1cccc(COC(=O)Nc2ccc(N3CCCCC3)cc2)c1	-13.2% (inactive)
N#CC1=C(N)/C(=C\c2ccc(Cl)c(Cl)c2)SC1=N	-31% (inactive)
COc1ccc2c(CC(=O)OCC(=O)Nc3c(C)n(C)n(-c4ccccc4)c3=O)coc2c1	-0.895% (inactive)
CC1CCCCN1C(=O)c1ccc2ccccc2n1 (stereo not given)	-16.5% (inactive)
COc1nc2nonc2nc1OC	26.7% (inactive)
Cc1ccccc1Cn1nnc(-c2ccncc2)n1	-48.5% (inactive)
Cc1ccc(NC(=O)CC(C)S(=O)(=O)c2ccc3c(c2)SCC(=O)N3)cc1 (stereo not given)	-27.7% (inactive)
COCCN=c1scc(-c2ccco2)n1/N=C/c1ccc(OC)cc1	-60.5% (inactive)
COc1ccc(S(=O)(=O)N(C)C)cc1	-20.5% (inactive)
CCCCn1c(N)c(N2CCOCC2)c(=O)n(CC(=O)NCCc2ccccc2)c1=O	2.85% (inactive)
COc1cccc(NC(=O)CC2CCCCC2)c1	-13.2% (inactive)
CC(C)c1ccc(-c2noc(C3CCCN(S(C)(=O)=O)C3)n2)cc1 (stereo not given)	29.2% (active)
CCN1C(=O)C2C(c3cccs3)NC(C)(C(=O)OC)C2C1=O (stereo not given)	15.1% (inactive)
CN1CCN(n2c(-c3ccc(Cl)cc3)csc2=Nc2ccccc2)CC1	-4.88% (inactive)
